In PubChem BioAssay:
For part of these data: Entries with a potency or affinity are not part of this list. Active and inactive are the calls of the source. Unless noted, how the calls were made is not given here.

What was measured:
[1] = antimalarial activity against Dd2 strain (AID 2302;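 active means growth inhibition above 50% at the single 2 µM test dose, taken to imply half-maximal potency below 2 µM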;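 further: 0% = DMSO untreated growth and 100% = chloroquine plus artemisinin killed control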); conditions: P. falciparum Dd2 in RBCs, LDH growth readout, 72 h; at 2 µM; active compounds read high
[2] = human hepatoma cell viability loss – ATP luminescence, cytotoxicity control for P. falciparum antimalarial project, primary screen (AID 2303;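 active means inhibition above 50%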;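 further: 0% = DMSO wells and 100% = digitonin-killed cells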); conditions: HepG2 viability, 24-48 h, at 10 µM, active compounds read high
[3] = target: L-lactate dehydrogenase (Plasmodium falciparum (isolate CDC / Honduras)) (UniProt Q27743); experiment: PfLDH activity inhibition – cell lysate, 3D7 strain, counter-screen for P. falciparum growth inhibition project (AID 2304);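 further: 0% = vehicle and 100% = reference inhibitor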; conditions: P. falciparum 3D7 crude extract, LDH APAD/NBT absorbance; at 2 µM; active compounds read high
L-lactate dehydrogenase (Plasmodium falciparum (isolate CDC / Honduras)), sequence (Q27743 whole entry, looked up): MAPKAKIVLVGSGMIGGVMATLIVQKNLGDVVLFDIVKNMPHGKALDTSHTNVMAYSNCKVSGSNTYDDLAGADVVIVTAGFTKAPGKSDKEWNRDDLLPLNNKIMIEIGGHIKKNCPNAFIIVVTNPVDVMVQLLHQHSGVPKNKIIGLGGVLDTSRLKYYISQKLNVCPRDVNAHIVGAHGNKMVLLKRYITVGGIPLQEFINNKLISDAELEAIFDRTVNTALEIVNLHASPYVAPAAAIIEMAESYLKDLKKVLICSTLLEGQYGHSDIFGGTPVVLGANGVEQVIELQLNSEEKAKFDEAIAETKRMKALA

[4] = inhibition of 3D7 malaria parasite growth – strain 3D7 (AID 2306);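 further: 0% = DMSO wells and 100% = chloroquine plus artemisinin control wells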; conditions: P. falciparum 3D7 erythrocytic growth, LDH absorbance, 72 h; at 2 µM; active compounds read high
[5] = target: Calcium-dependent protein kinase 1 (Plasmodium falciparum (isolate 3D7)) (UniProt P62344); experiment: PfCDPK1 kinase inhibitors, biochemical, TCAMS library (AID 1159585; cut-off not given, nearly all actives have IC50 up to about 0.98 µM;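 further: inhibitors leave more ATP so luminescence rises with inhibition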); conditions: recombinant PfCDPK1, Kinase-Glo ATP depletion luminescence
Calcium-dependent protein kinase 1 (Plasmodium falciparum (isolate 3D7)), sequence (P62344 whole entry, looked up): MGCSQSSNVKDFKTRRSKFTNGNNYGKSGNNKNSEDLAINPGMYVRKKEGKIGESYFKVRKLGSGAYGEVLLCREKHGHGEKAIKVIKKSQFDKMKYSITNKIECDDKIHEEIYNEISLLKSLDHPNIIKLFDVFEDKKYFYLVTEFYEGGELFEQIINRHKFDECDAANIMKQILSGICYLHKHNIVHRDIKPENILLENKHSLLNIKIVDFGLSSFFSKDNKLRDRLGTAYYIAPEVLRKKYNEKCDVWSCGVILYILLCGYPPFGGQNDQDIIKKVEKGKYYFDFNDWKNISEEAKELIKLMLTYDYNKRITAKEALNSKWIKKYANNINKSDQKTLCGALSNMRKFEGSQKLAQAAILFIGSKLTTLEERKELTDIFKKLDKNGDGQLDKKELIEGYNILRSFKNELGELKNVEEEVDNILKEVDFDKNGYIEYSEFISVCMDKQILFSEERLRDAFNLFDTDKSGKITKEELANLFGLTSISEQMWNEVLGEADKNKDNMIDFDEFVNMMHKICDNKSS

[6] = target: Plasmodium falciparum protein kinase 6 (PK6, PF3D7_1337100) (UniProt Q8IDW1); experiment: PfPK6 kinase inhibitors, biochemical, TCAMS library (AID 1159586); conditions: recombinant PfPK6, Kinase-Glo ATP depletion luminescence
Plasmodium falciparum protein kinase 6 (PK6, PF3D7_1337100), sequence (Q8IDW1 1-305): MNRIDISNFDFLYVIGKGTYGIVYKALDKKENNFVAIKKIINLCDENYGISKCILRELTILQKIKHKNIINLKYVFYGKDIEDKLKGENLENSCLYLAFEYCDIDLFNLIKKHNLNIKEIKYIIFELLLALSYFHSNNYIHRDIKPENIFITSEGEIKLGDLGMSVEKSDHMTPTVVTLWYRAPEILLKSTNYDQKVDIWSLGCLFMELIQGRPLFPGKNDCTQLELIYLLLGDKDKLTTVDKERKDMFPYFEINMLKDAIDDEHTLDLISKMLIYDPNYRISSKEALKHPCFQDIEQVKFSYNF

[7] = target: Protein kinase 7 (PK7), Plasmodium falciparum 3D7 (PF3D7_0213400) (UniProt Q7YTF7); experiment: inhibition of Plasmodium PK7 catalytic activity – biochemical, TCAMS antimalarial set, Kinase-Glo luminescence (AID 1159587); conditions: recombinant PfPK7, Kinase-Glo ATP depletion luminescence
Protein kinase 7 (PK7), Plasmodium falciparum 3D7 (PF3D7_0213400), sequence (Q7YTF7 1-343): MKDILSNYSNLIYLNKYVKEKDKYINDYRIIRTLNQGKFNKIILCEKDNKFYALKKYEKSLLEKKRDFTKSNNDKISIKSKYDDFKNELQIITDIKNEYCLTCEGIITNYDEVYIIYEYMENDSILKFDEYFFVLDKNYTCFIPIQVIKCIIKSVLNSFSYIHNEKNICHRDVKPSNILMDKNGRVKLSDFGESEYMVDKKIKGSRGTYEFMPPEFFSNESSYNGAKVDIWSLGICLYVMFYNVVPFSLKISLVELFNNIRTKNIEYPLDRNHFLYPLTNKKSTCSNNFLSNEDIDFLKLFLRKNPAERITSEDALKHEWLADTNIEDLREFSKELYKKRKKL

[8] = target: Calcium-dependent protein kinase 4 (Plasmodium falciparum (isolate 3D7)) (UniProt Q8IBS5); experiment: PfCDPK4 kinase inhibitors, biochemical, TCAMS library (AID 1159588; cut-off not given, nearly all actives have IC50 up to about 0.91 µM); conditions: recombinant PfCDPK4, Kinase-Glo ATP depletion luminescence
Calcium-dependent protein kinase 4 (Plasmodium falciparum (isolate 3D7)), sequence (Q8IBS5 whole entry, looked up): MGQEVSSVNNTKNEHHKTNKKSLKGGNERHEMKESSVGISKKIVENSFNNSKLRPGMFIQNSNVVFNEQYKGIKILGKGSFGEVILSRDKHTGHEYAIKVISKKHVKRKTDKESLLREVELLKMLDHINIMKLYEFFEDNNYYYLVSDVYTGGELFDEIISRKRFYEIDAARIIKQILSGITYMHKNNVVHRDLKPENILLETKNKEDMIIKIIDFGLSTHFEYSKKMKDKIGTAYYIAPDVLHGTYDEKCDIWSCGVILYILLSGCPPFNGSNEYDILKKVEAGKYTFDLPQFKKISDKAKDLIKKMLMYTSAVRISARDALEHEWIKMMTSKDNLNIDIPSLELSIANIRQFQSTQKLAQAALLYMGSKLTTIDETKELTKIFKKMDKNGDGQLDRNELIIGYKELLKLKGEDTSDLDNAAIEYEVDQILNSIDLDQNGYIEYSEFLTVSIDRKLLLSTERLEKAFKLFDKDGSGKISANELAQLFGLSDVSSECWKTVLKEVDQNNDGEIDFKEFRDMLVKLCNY

COc1ccc2nccc(NC(=O)OC3CCC(NCc4ccc5c(n4)NC(=O)CS5)CC3)c2c1 (centres undefined)
active: growth inhibition [4] 98%
inactive: growth inhibition [1] 39% | inhibition [2] 9% | inhibition [3] -6% | outcome [5] | outcome [6] | outcome [7] | outcome [8]

Cn1c(NC(=O)c2ccc(CNC(=O)c3ccc(O)c(-c4ccc(Cl)c(Cl)c4)c3)cc2)nc2ccccc21
active: growth inhibition [1] 74% | growth inhibition [4] 94%
inactive: inhibition [2] 20% | inhibition [3] -1% | outcome [5] | outcome [6] | outcome [7] | outcome [8]

CN1N=C2c3ccccc3CCC2C1c1ccc(C#N)cc1 (centres undefined)
active: growth inhibition [1] 85% | growth inhibition [4] 95%
inactive: inhibition [2] -9% | inhibition [3] 2% | outcome [5] | outcome [6] | outcome [7] | outcome [8]
